Source: PubChem (several laboratories)
In the library only some 1.8% were active in any assay of this set; here they are far more common.
PolyA inh = yeast polyadenylation inhibition. S. cerevisiae SKY197-pL101 polyadenylation reporter, beta-gal luminescence; efflux-impaired pdr1/pdr3 knockout yeast; score 100 = 6 SD above DMSO. activity score, % at 12 µM. 300,000 tested, 0.02% active;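 active means lowest replicate activity score at least 50, where 100 means six control SD above control mean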;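 further: yeast exposed to compound for 9 h at 30 °C; higher score means more reporter readthrough which indicates perturbed polyadenylation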
SUMO Mot1 rescue = inhibitors of SUMOylation pathway: yeast Mot1-301 growth rescue; 320,000 tested, 1% active; AID 2716; S. cerevisiae Mot1-301 growth rescue, ATP luminescence, 38.5C; percent above DMSO median, 100 means doubled; growth rescue, % at 18.8 µM;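 active means every valid replicate shows activation above 250% relative to neutral control wells; inactive means the rest, any valid replicate at or below 250%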;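 further: OY570 slx delta 5 strain wells were the positive control but not used for scaling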
NALP1 yeast inh = blocks the NALP1 inflammasome reconstituted in yeast; S. cerevisiae NALP1/ASC/caspase-1 growth, X-gal OD620, 72 h; inhibition, % at 10 µM; 280,000 tested, 0.61% active; AID 2071; in the data active means inhibition mostly above about 24%, no sharp cut-off; inactive means mostly below about 32%
NLRP3 yeast inh = inhibitors of NALP3 inflammasome in yeast; Yeast reconstituted NLRP3/ASC/caspase-1, beta-gal luminescence, 24 h; inhibition, % at 10 µM; 330,000 tested, 0.39% active;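 active means inhibition of 50% or more; inactive means inhibition below 50%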;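 further: plate controls were induced DMSO wells for no effect and uninduced yeast grown without galactose for full effect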
Mot1 SUMO dose = inhibits SUMO pathway, affecting Mot1-301 yeast growth. shares compounds with SUMO Mot1 rescue. S. cerevisiae Mot1-301 galactose growth, ATP luminescence, 24 h; -100 = growth of slx-deleted rescue strain. growth activity, percent, % at 42 µM. 2,300 tested, under 10 active. AID 493004;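 active means Signal drops as the depositor expects, and the fitted half-maximal dose is no more than ten times the top valid tested dose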;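 further: more negative values mean stronger growth rescue toward the control strain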
An asterisk follows results filed as active; ! = not confirmed by another sample.

`N#C/C(=N\Nc1cccc(F)c1)C(=N)N1CCCCCC1` gave PolyA inh 8.1, SUMO Mot1 rescue 605.3*, NALP1 yeast inh -6.1, NLRP3 yeast inh 20.1 and Mot1 SUMO dose 0.0.
`COC(=O)C(C(=O)Nc1ccc(OC)cc1)C1CCCCCC1` (stereo unspecified) gave PolyA inh 1.9, SUMO Mot1 rescue 11.7, NALP1 yeast inh 16.4 and NLRP3 yeast inh 24.9.
For Nn1c(SCC(=O)Nc2ccc3c(c2)OCO3)nnc1-c1cccc(Cl)c1 the results were SUMO Mot1 rescue 1.7, NALP1 yeast inh -34.5 and NLRP3 yeast inh -0.3.
CCOC(=O)C1=C[C@]2(CC)CCCN3CCc4c(n1c1ccccc41)[C@@H]32 was read as PolyA inh 0.7, SUMO Mot1 rescue 617.5*!, NALP1 yeast inh 29.9, NLRP3 yeast inh 24.2 and Mot1 SUMO dose 0.2.
For CCOC(=O)c1ccc(NC(=S)NCCCN2CCOCC2)cc1 the results were PolyA inh -10.2, SUMO Mot1 rescue 621.6*, NALP1 yeast inh 10.1, NLRP3 yeast inh 25.0 and Mot1 SUMO dose 0.4.
O=C(/C=C/NNC(=O)c1ccc(Br)cc1)c1ccccc1 was read as PolyA inh -5.5, SUMO Mot1 rescue 399.3*, NALP1 yeast inh 2.8, NLRP3 yeast inh 7.2 and Mot1 SUMO dose 1.4.
Screening Cc1ccc(NC(=O)c2nc[nH]c2C(=O)N2CCc3ccccc3C2)cc1 returned SUMO Mot1 rescue -10.5 and NLRP3 yeast inh 2.6.
O=c1[nH]c(CSc2nc3ccccc3s2)nc2ccccc12 was read as PolyA inh -6.8, SUMO Mot1 rescue 0.5 and NLRP3 yeast inh 9.1.
Screening COc1cccc(C2=NOC(C(=O)N3CCN(Cc4ccccc4)CC3)C2)c1OC (stereo unspecified) returned PolyA inh -1.7, SUMO Mot1 rescue -3.7, NALP1 yeast inh 17.2 and NLRP3 yeast inh 22.3.
`Cc1ccccc1-c1nnc(SCc2ccc(F)cc2)o1` gave PolyA inh -17.5, SUMO Mot1 rescue active, NALP1 yeast inh 6.1, NLRP3 yeast inh 2.3 and Mot1 SUMO dose -1.0.
`Cc1ccccc1-n1c2nc(=O)n(C)c(=O)c-2cc2ccccc21` gave PolyA inh 0.1, SUMO Mot1 rescue 168.8, NALP1 yeast inh -12.5 and NLRP3 yeast inh -3.3.
`Cc1ccc(C(C(=O)NCC2CCCO2)N(Cc2ccccc2F)C(=O)Cn2nnc(-c3cccs3)n2)cc1` (stereo unspecified) gave PolyA inh 3.9, SUMO Mot1 rescue 371.4*, NALP1 yeast inh -9.3, NLRP3 yeast inh -1.7 and Mot1 SUMO dose 0.1.
`COC(=O)c1ccccc1NC(NC(=O)c1ccco1)C(=O)c1ccccc1` (stereo unspecified) gave PolyA inh -4.9, SUMO Mot1 rescue 448.5*, NALP1 yeast inh 10.6, NLRP3 yeast inh -12.5 and Mot1 SUMO dose -0.9.
Screening COc1ccc(C(=O)CC(=O)C(=O)Nc2ccc(C)c(C)c2)cc1 returned PolyA inh 4.3, SUMO Mot1 rescue 538.5*, NALP1 yeast inh -7.1, NLRP3 yeast inh 16.7 and Mot1 SUMO dose -0.1.
Cc1cc(C)nc(SCC2COc3ccccc3O2)n1 (stereo unspecified) was read as PolyA inh -3.5, SUMO Mot1 rescue 393.5*, NALP1 yeast inh 11.9, NLRP3 yeast inh 34.1 and Mot1 SUMO dose 0.6.
Screening O=C(CSc1ccc(-c2ccc(F)cc2)nn1)NCc1ccco1 returned PolyA inh 3.1, SUMO Mot1 rescue 3.5, NALP1 yeast inh -5.1 and NLRP3 yeast inh -89.2.
O=C(OCC(=O)c1ccc[nH]1)c1ccc([N+](=O)[O-])cc1 was read as SUMO Mot1 rescue 14.9 and NLRP3 yeast inh 18.8.
Cc1ccccc1Nc1c([N+](=O)[O-])ccc2c1=NC1(CCCCC1)N=2 was read as PolyA inh -6.8, SUMO Mot1 rescue 768.1*, NALP1 yeast inh 16.8, NLRP3 yeast inh 30.6 and Mot1 SUMO dose -0.2.
O=c1oc2c(CN3CCOCC3)c(O)c(Cl)cc2c2c1CCC2 was read as NALP1 yeast inh 26.1.
For Cc1cc(C)n(C(=O)c2ccc(Cl)c(F)c2F)n1 the results were PolyA inh 10.3, SUMO Mot1 rescue -4.6, NALP1 yeast inh 5.9 and NLRP3 yeast inh 7.4.
